Experimental findings from PubChem BioAssay (Tox21) are described below.

Inconclusive results are not listed. Values without a mark were called inactive. Calls follow the shape of the full dose curve. Square brackets hold non-standard residues; d marks the D form. Peptide text beside a SMILES is read from it. * marks the point of attachment. Sta = CC(C)C[C@H](N)[C@@H](O)CC(=O)O; Isovaleryl = CC(C)CC(=O)*
% is scaled to controls: 0 for no effect and ±100 for the full control effect.

The test in a line: p53 small molecule agonists, cell-based qHTS assay with rat liver microsomes (AID 1963578). The settings on record: HCT-116 p53RE-bla, beta-lactamase ratio, 16 h; series mostly up to 66 µM; activation: at the top concentration. From the text:
U.S. Tox21 Program National Center for Advancing Translational Sciences [NCATS] Division of Preclinical Innovation [DPI] U.S. Environmental Protection Agency [EPA] National Institutes of Environmental Health Sciences [NIEHS] National Toxicology Program [NTP] U.S. Food and Drug Administration [FDA] Tox21 Assay Overview: p53, a tumor suppressor protein, is activated following cellular insult, including DNA damage and other cellular stresses. The activation of p53 regulates cell fate by inducing DNA repair, cell cycle arrest, apoptosis, or cellular senescence. The activation of p53, therefore, is a good indicator of DNA damage and other cellular stresses. […] The activation of the reporter gene under culture conditions can be detected by fluorescence intensity. This cell line was used to screen the Tox21 10K compound library in the condition of presence of rat liver microsomes and to identify agonists that activate the p53 signaling pathway after in vitro metabolic activation (Ooka et al., Archive of Toxicology 96:1975-1987, 2022).
Tox21 Assay Protocol Summary: The p53RE-bla cells were dispensed at 4,000cells/3ul/well in 1536-well black-clear bottom plates. After the assay plates were incubated at 37 C, 5% CO2 incubator for 5 hours, 23 nL of compounds dissolved in DMSO, positive controls or DMSO only was transferred to the assay plate. Following compound addition, 3 uL of rat liver microsomes (Molecular Toxicology, Boone, NC) at final concentration of 0.5 mg/mL and 1uL of Beta-Nicotinamide adenine dinucleotide 2-phosphate (NADPH) at final concentration of 0.5 mg/mL were transferred to the assay plate. The plates were incubated at 37 C for 16 hours. 1 uL of LiveBLAzer detection mixture was added to each well and the plates were incubated at room temperature in the dark for 2 h.
(In qHTS, concentration-response curves come from the screen itself.)
Regarding `CC(C)NCC(O)c1ccc2ccccc2c1` (stereo not given), the “activation” value was -2.25% [at 30.3 µM].

Turning to `Cc1cc(CC(=O)O)c(C)n1-c1ccc(Cl)cc1`, the “activation” value was 1.15% [at 30.3 µM].

In the case of `CCOC(=O)[C@H](CCc1ccccc1)N[C@@H](C)C(=O)N1Cc2cc(OC)c(OC)cc2C[C@H]1C(=O)O`, the “activation” value is -0.78% [at 30.3 µM].

For `O=C(c1ccccc1)c1cccc(O)c1`, the “activation” value was -6.05%.

`CCCCOc1cc(C(=O)NCCN(CC)CC)c2ccccc2n1`: the “activation” value was 0.282% [at 30.3 µM].

Take `COS(=O)(=O)C(F)(F)F`: the “activation” value is -8.04%.

For `C[C@H](N)[C@H](O)c1cccc(O)c1`, the “activation” value was 1.68% [at 30.3 µM].

On to `C=CCNc1nc(NCC=C)nc(N2CCN(C(c3ccc(F)cc3)c3ccc(F)cc3)CC2)n1`, for which the “activation” value is 0.551% [at 30.3 µM].

In the case of `CC(C)C1OCCN1CCOC(=O)NCCCCCCNC(=O)OCCN1CCOC1C(C)C` (stereo not given), the “activation” value is 0.463%.

Consider `NS(=O)(=O)c1cc(-c2nn[nH]n2)c(NCc2cccs2)cc1Cl`, for which the “activation” value was -0.267% [at 30.3 µM].

As for `C=CC1CO1` (stereo not given), the “activation” value is 6.94%.

For `OCCCCC(O)CO` (stereo not given), the “activation” value is -1.96%.

Take `CCOC(=O)c1ccccc1O`: the “activation” value was -0.641% [at 30.3 µM].

Take `CC(=O)OC(C)(C)Cc1ccccc1`: the “activation” value was 0.369%.

In the case of `CC(=O)CC(c1ccc([N+](=O)[O-])cc1)c1c(O)c2ccccc2oc1=O` (stereo not given), the “activation” value is 0.907% [at 30.3 µM].

`COC(=O)C1CC(=O)C(C(=O)OC)CC1=O` (stereo not given): the activation was -0.919% [at 5.99 µM].

Turning to `CCN(CCCCOC(=O)c1ccc(OC)c(OC)c1)C(C)Cc1ccc(OC)cc1` (stereo not given), the “activation” value was -0.317% [at 30.3 µM].

For the molecule `O=C1Nc2cc(Cl)ccc2Oc2ccccc21`, the “activation” value is -3.42% [at 30.3 µM].

Consider `COCCc1ccccn1`, for which the “activation” value was -3.51% [at 30.3 µM].

In the case of `CN1C(=O)N(c2ccccc2Br)Cc2cnc(Nc3ccc4c(c3)OCC(CO)O4)nc21` (stereo not given), the “activation” value was -3.1%.

For the molecule `CC(C)=CCC1=C(O)c2ccccc2C(=O)C1=O`, the “activation” value was 25.6%.

As for `Cc1cc(OI)c(C(C)C)cc1-c1cc(C(C)C)c(OI)cc1C`, the “activation” value was -0.955% [at 30.3 µM].

Regarding `O=C(O)c1cc(C(=O)O)c(C(=O)O)cc1C(=O)O`, the “activation” value is 11.2%.

Take `CC(C)CC(=O)N[C@H](C(=O)N[C@H](C(=O)N[C@@H](CC(C)C)[C@@H](O)CC(=O)N[C@@H](C)C(=O)N[C@@H](CC(C)C)[C@@H](O)CC(=O)O)C(C)C)C(C)C` (Isovaleryl-VV[Sta]A[Sta]-OH): the “activation” value was 0.159% [at 30.3 µM].

`C=C(C)c1cccc(C(C)(C)N=C=O)c1`: the “activation” value was 2.21%.

Regarding `Cc1cc(Br)ccc1NC(=O)CCl`, the “activation” value was -0.639%.

Take `CCc1nccnc1CC`: the activation was 1.15% [at 13.6 µM].

As to `CCCCCCCCCCCCN1CCOCC1`, the “activation” value was 4.11%.

Take `C[C@H](CCC(=O)NCC(=O)O)[C@H]1CC[C@H]2[C@@H]3[C@H](O)C[C@@H]4C[C@H](O)CC[C@]4(C)[C@H]3C[C@H](O)[C@]12C`: the “activation” value was -0.795%.

With `COC(=O)CCCC(=O)O`, the “activation” value is -1.52%.

For the molecule `COc1cc(-c2ccc(N=C=O)c(OC)c2)ccc1N=C=O`, the “activation” value was -4.96% [at 30.3 µM].

For `CCCCCOc1ccc(C2SC(=O)NC2=O)cc1OCC` (stereo not given), the “activation” value is 1.88% [at 30.3 µM].

Regarding `CCNc1nc(NC(C)(C)C)nc(OC)n1`, the “activation” value was -0.558%.

Turning to `CC1=C(/C=C/C(C)=C\C=C\C(C)=C\C(=O)O)C(C)(C)CCC1`, the “activation” value was 2.23%.

For the molecule `C=COCCCCO`, the “activation” value is -1.23%.

For the molecule `Oc1ccc2c(c1)OCO2`, the “activation” value is 4.81%.

Turning to `CCOc1cccc(N)c1`, the “activation” value was -0.91%.

As to `COC(=O)c1cc(C(=O)OC)cc(S(=O)(=O)O)c1`, the “activation” value is -0.255%.

Turning to `CCC1=C(C)CN(C(=O)NCCc2ccc(S(=O)(=O)NC(=O)NC3CCC(C)CC3)cc2)C1=O` (stereo not given), the “activation” value is 0.18% [at 30.3 µM].

For `O=C(OC1C[C@H]2CC[C@@H](C1)[N+]21CCCC1)C(O)(c1ccccc1)c1ccccc1` (stereo not given in full), the “activation” value is -0.599% [at 30.3 µM].
